38 sequences from the OligoGym collection can be followed below.
Further: reference of the scale not given here.

For one assay, the target named is P2RY8. Nature of the assay: pooled miR-30 sensor sort-seq; sequence = guide strand. The note with it: shRNA.
As to TGGAACAGTCTAGAGAAGCAGG, the sensor-assay potency score (higher = more potent) was -1.38.
The same measure, in the same setting: the figure for TTTTCCATCTTAAAACATGTGT is -0.223; for TTCATTACTAAACCATCTCTGT it is -0.448; for TACACGTGGTAGTAGCTCTTGC it is -0.559.
On the same count and under the same terms, the figure for TTTCACTCAAAGCTCAACCAGT is 0.0389.
Same read-out and setting: the figure for TTGCTTTCTAGGGTTCAGCTTT is -0.874.
Take TTGAGGACGTCGAAGCAGGTGA: the sensor-assay potency score (higher = more potent) is -0.556.
The sequence TCAACCAGTGAACAGACTGAGT returned a sensor-assay potency score (higher = more potent) of -1.22.
Still for that read-out and setting: the figure for TACTGTGAAGATGCTACTCTGA is -0.29; for TTCAGCTTTGGAACAGTCTAGA it is -0.295; for TTGATCATGAAGATGACCGACG it is -0.289.

The target in another assay is P4HA2. Described as above. The note with it: shRNA.
Regarding TTTAGGTTTTGCGATCTCCTTG, the sensor-assay potency score (higher = more potent) is -0.309.
On the same count and under the same terms, under TTGCAACCTGTAACAATTCTGC stands -0.407.
On the same count and under the same terms, under TAGACAGCTAACTCTGCTGCAG stands -0.415; under TTAAGAAACGTCGCTAACCTAT, -0.763; under TTAACGTTTTTTCTCTCTCTTC, -0.749.
The sequence TTGCCTGGTACTTGGTTCCTGG registered a sensor-assay potency score (higher = more potent) of -0.843.
On the same count and under the same terms, the figure for TTGTACCAGAACACAGCTGTAC is -0.305; for TTATTGGAGACCCACTTGCAGC it is -1.45; for TAATCTTGGAAAGCTTGGCTTC it is -0.909.
Still for that read-out and setting: under TTAGGTTTTGCGATCTCCTTGA stands 0.73.
For TTCTACATCACTCATGTAGTTA, the sensor-assay potency score (higher = more potent) was -0.685.
The same measure, in the same setting: the figure for TATCTCGTCCTCATCAGTGGGG is 0.413.

The next assay addresses P4HB. The description is as above. Particulars: shRNA.
With TTTCTTAAAACCATCCAGCGTG, the sensor-assay potency score (higher = more potent) is -0.457.
Still for that read-out and setting: the figure for TAGAACTCCACAAAGACGTTTT is -0.145; for TTCACCTCCAAAAATCTTCGGG it is 0.109.
On the same count and under the same terms, under TTGACAGGCTGCTTGTCCCAGT stands -0.656; under TTTCTGATCATCGTCTTCCTCC, 0.0481.
Still for that read-out and setting: the figure for TTGCAGTGACCACACCATGGGG is -1.18; for TTCCTGAAGAACTTGATGGTGG it is 0.134.
The sequence TTGGAGAACACGTCACTGTTGG had a sensor-assay potency score (higher = more potent) of 0.0264.
Same read-out and setting: the figure for TATTTGGAGAACACGTCACTGT is -0.00902.
TTTGATAAAGTCCAGCAGGTTC: the sensor-assay potency score (higher = more potent) is -0.96.
Still for that read-out and setting: under TTGGCAGTCGAGTCCATCTTGG stands -1.06; under TTGTAATCAATGACCGTCCTGT, 0.492.

The target of the next assay is PAFAH1B2. The description is as above. The note with it: shRNA.
ATGAATTTAAACAACAATCTTC yielded a sensor-assay potency score (higher = more potent) of -0.0238.
The same measure, in the same setting: under TTGCTGCATTAACTGCACCATG stands -1.37; under TTTCGTGGTTATTTGTTCCTAC, 0.14.
